IMPase Li cell: cell-permeable IMPase inhibitors with lithium potentiation; actives 0.35% (n = 210,000); Potency, µM (highest dose often 59.4 µM), usual class: inhibitors; CHO-M1 cells, IP1 TR-FRET (IP-One), carbachol + lithium; active means well fitted curve in the direction sought with a large enough effect; inconclusive means small, poorly fitted or top-dose-only effect, or another doubt; inactive means no such curve, though single readings can be large; an effect the other way counts as inactive or inconclusive;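 further: IP1 builds up when IMPase is blocked and the TR-FRET signal falls; nearly all actives have a fitted effect of over 50% in size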
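CHO-M1, 2000 cells/well, 16–30 h culture; cpd + low Li+, 30 min 37C; lysis with d2-IP1/Eu-anti-IP1 Ab, 10 min RT; TR-FRET 665/620 ratio and 620 channel; AC50 via Hill.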
ALDH1A1 block: blocks purified human ALDH1A1 activity; P00352; Purified ALDH1A1, NADH fluorescence, propionaldehyde substrate; Potency, µM (top dose mostly 75.3 µM), usual class: inhibitors; actives 7.3% (n = 220,000); AID 1030
Target sequence (P00352 whole entry, looked up): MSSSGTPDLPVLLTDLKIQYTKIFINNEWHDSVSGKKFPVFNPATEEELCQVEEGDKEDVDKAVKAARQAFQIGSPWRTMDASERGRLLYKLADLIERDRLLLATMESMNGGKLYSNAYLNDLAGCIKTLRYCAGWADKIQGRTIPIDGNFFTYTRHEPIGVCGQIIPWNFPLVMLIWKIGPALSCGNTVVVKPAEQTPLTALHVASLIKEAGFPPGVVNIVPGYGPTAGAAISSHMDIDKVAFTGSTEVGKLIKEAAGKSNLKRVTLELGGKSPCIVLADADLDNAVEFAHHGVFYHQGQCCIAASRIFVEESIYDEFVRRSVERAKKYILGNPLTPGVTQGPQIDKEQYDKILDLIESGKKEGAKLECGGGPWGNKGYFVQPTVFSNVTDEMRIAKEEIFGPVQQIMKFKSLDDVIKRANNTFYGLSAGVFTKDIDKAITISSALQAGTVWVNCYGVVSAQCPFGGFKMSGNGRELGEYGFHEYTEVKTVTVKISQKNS
Luc counter: blocks Kinase-Glo luciferase, a counter-screen artifact. Q27757. Kinase-Glo luciferase, ATP luminescence, 8 min. Potency, µM (top dose mostly 38.3 µM), most hits filed as inhibitors. actives 0.28% (n = 200,000); active means well fitted curve in the direction sought with a large enough effect; inconclusive means small, poorly fitted or top-dose-only effect, or another doubt; inactive means no such curve, though single readings can be large; an effect the other way counts as inactive or inconclusive; further: nearly all actives have a fitted effect of over 60% in size
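Kinase-Glo luciferase light output from ATP and luciferin was measured with 10 uM ATP, within the enzyme's linear range. Buffer: 50 mM imidazole pH 7.2, 50 mM KCl, 7 mM MgCl2, 0.01% Tween 20, 0.05% BSA; luminescence read after 8 min at ambient temperature.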
LMNA splice mod: modulators of lamin A splicing; HeLa LMNA splicing GFP/RFP minigene ratio, 48 h; Potency, µM (titrated, usually from 46.1 µM), hits mostly inhibitors; AID 1487; actives 0.01% (n = 200,000); active means well fitted inhibition curve with a large enough effect in the signal ratio, with a control signal flat, not every such curve was filed as active; inconclusive means small, poorly fitted or top-dose-only effect, or effect the other way, or a change in a side signal; the % refers to the signal ratio
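Read-out is the ratio of GFP to DsRed2 object intensity, acquired by 488 nm laser-scanning cytometry on HeLa lamin A-EGFP minigene reporter cells. Compound incubation 48 hrs at 37 °C in Opti-MEM with 2% FBS; DMSO 0.5% final.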
HPGD block: blocks human HPGD enzyme activity | P15428 | purified HPGD, NADH fluorescence kinetic, PGE2 substrate | Potency, µM, hits mostly inhibitors | actives 4.3% (n = 150,000) | AID 894
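NADH formation kinetics: reaction with 30 uM PGE2 and 1 mM NAD+ (final), 20 nM enzyme, Tris-HCl pH 8 with Tween 20, after 15 min compound preincubation at room temperature. Fluorescence change, last versus first of five reads.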
Each line names hits and unclear results; the compound was inactive in the other large screens. The list is not random: actives were taken first. Their share in the collection is about 9%. Unless noted, the call rests on the fitted dose curve; in most records, active means well fitted inhibition curve with a large enough effect (not every such curve was filed as active); inconclusive means small, poorly fitted or top-dose-only effect, or another doubt; inactive means no such curve, though single readings can be large or run the other way.

Cc1cccc(C(=O)OCc2cc(=O)n3nc(C4CC4)sc3n2)c1	none (no result: IMPase Li cell, ALDH1A1 block, Luc counter, HPGD block)
O=C(COc1ccc(Br)cc1Cl)NC1CCCCC1	LMNA splice mod inconclusive, HPGD block 11µM
CCC(=O)N1CCN(c2nc(-c3ccccc3)c3c(c2C#N)CCCC3)CC1	ALDH1A1 block inconclusive, HPGD block inconclusive
O=C(Nc1ccc(C(F)(F)F)cc1)c1cc(-c2cccnc2)nc2ccc(Br)cc12	LMNA splice mod inconclusive
C=CCN1C(=O)C(CC(=O)O)SC1=Nc1cccc([N+](=O)[O-])c1 (stereo not given)	ALDH1A1 block 14µM (no result: HPGD block)
CC(=O)Nc1ccc(S(=O)(=O)NC2(C(F)(F)F)C(=O)Nc3c2c(=O)[nH]c(=O)n3C)cc1 (stereo not given)	none
CCOC(=O)C1=C(C)NC(=S)N(C=O)C1c1ccccc1 (stereo not given)	ALDH1A1 block 2µM (no result: HPGD block)
CCOC(=O)C1CCCN(C(=O)c2cc3c(C)nc4ccccc4c3o2)C1 (stereo not given)	none
CCC(=O)N1C2=C(c3ccccc3[C@@H]1CC(=O)Nc1ccc3ccccc3c1)[C@@H]1C(=O)N(c3ccccc3)C(=O)[C@@H]1[C@H](C)C2	LMNA splice mod inconclusive
Cc1ccc(C(=O)CSc2nnc(CNc3ccc(F)cc3)o2)cc1	none (no result: LMNA splice mod, HPGD block)
Cc1ccc(-c2nc(SCC(N)=O)c(C#N)c3c2CCCC3)cc1	ALDH1A1 block inconclusive, HPGD block inconclusive
Cc1ccc(C(=O)NC(N2CCCC2)C(Cl)(Cl)Cl)cc1 (stereo not given)	HPGD block inconclusive
Cc1noc(C)c1S(=O)(=O)N1CCCC(C(=O)NCc2ccccn2)C1 (stereo not given)	none
CCN1CCCc2cc(CN(CCN3CCOCC3)C(=S)Nc3cccc(C)c3)ccc21	ALDH1A1 block 7.94µM (no result: HPGD block)
COc1ccc(-n2c(=O)c(CCc3ccccc3)nc3cnc(N4CCNCC4)nc32)cc1	ALDH1A1 block inconclusive, HPGD block inconclusive (no result: LMNA splice mod)
COc1ccc(S(=O)(=O)NC(CC(=O)NCCc2ccccc2)c2ccco2)cc1 (stereo not given)	ALDH1A1 block inconclusive
N#C/C(=N\Nc1cccc([N+](=O)[O-])c1)C(=O)c1ccc(Br)cc1	ALDH1A1 block 22µM (no result: LMNA splice mod, HPGD block)
COc1ccc(NC(=O)COc2ccc(C)cc2)c([N+](=O)[O-])c1	none (no result: LMNA splice mod, HPGD block)
O=C(CCN1CCCC1Cc1ccccc1)c1ccc2c(c1)OCCO2 (stereo not given)	ALDH1A1 block 0.0355µM, LMNA splice mod inconclusive
CCNC(=S)N1CCN(c2ccc([N+](=O)[O-])cc2)CC1	ALDH1A1 block 3.2µM
Cc1cc(C)cc(Cn2ncc(Cl)c(Cl)c2=O)c1	ALDH1A1 block 28.2µM, LMNA splice mod inconclusive
Oc1ccc(-c2n[nH]c(=S)n2-c2ccc3c(c2)OCCO3)cc1	ALDH1A1 block 25µM, HPGD block 20µM
O=C(CCN1CCC(c2ccccc2)C1)c1ccc2c(c1)OCCO2 (stereo not given)	ALDH1A1 block 0.112µM, LMNA splice mod inconclusive
CC(C)CCN(CC(=O)NC(C)(C)C)C(=O)C(=O)Nc1ccc2c(c1)OCCO2	none (no result: HPGD block)
CCN1CCN(c2nc(S(=O)(=O)c3ccc(C)cc3)c(Cl)s2)CC1	none (no result: HPGD block)
N#CC(C#N)=C1c2cc(S(N)(=O)=O)ccc2-c2ccc(S(N)(=O)=O)cc21	ALDH1A1 block 7.9µM (no result: HPGD block)
CCC(C)(C)n1nnnc1CN(Cc1ccco1)Cc1cc2cc3c(cc2[nH]c1=O)OCO3	ALDH1A1 block inconclusive, HPGD block inconclusive
S=c1[nH]nc(Cc2cccs2)n1-c1cccc2ccccc12	HPGD block 25µM
Cn1cccc1/C=N/n1c(-c2ccccc2)n[nH]c1=S	HPGD block 14µM
N[C@H](C(=O)O)[C@@H]1C[C@@H]1C(=O)O	none (no result: LMNA splice mod)
N#C/C(=C\c1c[nH]c2ccccc12)C(=O)c1ccc(O)c(O)c1	ALDH1A1 block inconclusive, LMNA splice mod inconclusive, HPGD block 3.5µM
Cc1ccc2[nH]c(=O)c(CN(CCc3ccccc3)Cc3nnnn3CC3CCCO3)cc2c1 (stereo not given)	ALDH1A1 block 22µM
COc1cc(N=C2C(=O)N3CCCc4cccc2c43)cc(OC)c1	ALDH1A1 block 0.631µM
O=C(Nc1sc2c(c1C(=O)O)CCCCC2)c1ccccc1	ALDH1A1 block inconclusive, Luc counter inconclusive (no result: LMNA splice mod, HPGD block)
CCN(CC)S(=O)(=O)c1ccc2c(c1)nc(CCC(=O)O)n2C	ALDH1A1 block 11.2µM (no result: IMPase Li cell, Luc counter, HPGD block)
CCC(C)c1ccc(NC(=S)NCc2ccccc2OC)cc1 (stereo not given)	ALDH1A1 block inconclusive (no result: LMNA splice mod, HPGD block)
CCNc1ccc(C2(O)C(=O)c3ccccc3C2=O)cc1	none
CC(C)(C)C(=O)NNC(=O)COc1ccc2ccccc2c1Br	IMPase Li cell inconclusive, LMNA splice mod inconclusive (no result: HPGD block)
Nc1nc(-c2cc(-c3cccc4ccccc34)nc(N)n2)cc(-c2cccc3ccccc23)n1	none (no result: LMNA splice mod)

Source: PubChem (National Center for Advancing Translational Sciences (NCATS))
